Results as given in PubChem BioAssay (NCATS).
Records with an inconclusive call do not appear. The source made the active and inactive calls. Unless noted, calls follow the shape of the dose curve; as a rule, active = well fitted curve in the direction sought with a large enough effect; inconclusive = small, poorly fitted or top-dose-only effect, or another doubt; inactive = no such curve, though single readings can be large; an effect the other way counts as inactive or inconclusive.

What was measured:
[1] = molecular target: Estrogen receptor (Homo sapiens) (UniProt P03372); test: qHTS assay for small molecule antagonists of estrogen receptor alpha signaling (AID 588513; active = well fitted curve in the direction sought with a large enough effect in the signal ratio, with a control signal flat, not every such curve was filed as active; the % refers to the signal ratio; also: % is scaled to controls: 0 for no effect and ±100 for the full control effect)
Summary of the method: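 Antagonist-mode qHTS in ER-alpha-UAS-bla HEK 293 cells: compound titration, 0.5nM estradiol for 18 h, CCF4 fluorescence, Hill-derived IC50.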

[2] = molecular target: Peroxisome proliferator-activated receptor gamma (Homo sapiens) (UniProt P37231); test: qHTS assay for small molecule agonists of peroxisome proliferator-activated receptor gamma signaling (AID 588536; active = well fitted curve in the direction sought with a large enough effect in the signal ratio, with a control signal flat, not every such curve was filed as active; the % refers to the signal ratio;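 also: 0% = DMSO basal wells and 100% = rosiglitazone at 2 µM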)
Summary of the method: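 This is an agonist-mode beta-lactamase reporter assay in HEK293 PPAR-gamma-UAS-bla cells with 1% charcoal/dextran FBS. Compound titrations ran 16 h at 37 C before CCF4 detection. EC50 and efficacy are Hill fits scaled to 2 uM rosiglitazone (100%) and DMSO basal.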

[3] = molecular target: Peroxisome proliferator-activated receptor gamma (Homo sapiens) (UniProt P37231); test: qHTS assay for small molecule antagonists of peroxisome proliferator-activated receptor gamma signaling (AID 588537; active = well fitted inhibition curve with a large enough effect in the signal ratio, with a control signal flat, not every such curve was filed as active; the % refers to the signal ratio;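 also: reporter cells co-stimulated with 50 nM rosiglitazone agonist during compound treatment; % of control where 0% means no effect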)
Summary of the method: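 HEK293 cells, PPAR-gamma-UAS-bla, 3000/well. Pre-incubation 6-6.5 h, 37 C. Compound titration with rosiglitazone 50 nM final, 16 h. CCF4 dye, 2 h RT, dual-emission fluorescence.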

[4] = molecular target: Vitamin D3 receptor (Homo sapiens) (UniProt P11473); test: qHTS assay for small molecule agonists of vitamin D receptor signaling (AID 588543; calls by dose curve;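 also: 0% = DMSO basal and 100% = reference agonist control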)
Summary of the method: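 Measured: β-lactamase reporter activity (CCF4, 405 nm excitation, 460/530 nm emission) in HEK293T VDR-UAS-bla cells after 16 h compound exposure at 37 °C. Normalization against 50 nM 1α,25-dihydroxyvitamin D3 and DMSO; Hill-fit EC50.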

[5] = qHTS assay for small molecule agonists of retinoid X receptor alpha signaling (AID 588544; calls by dose curve;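 as to activation: 0% = DMSO basal wells and 100% = reference agonist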); conditions: HEK293T RXRa-UAS-bla, beta-lactamase reporter, 18 h; 530 nm emission
[6] = molecular target: Retinoic acid receptor RXR-alpha (Homo sapiens) (UniProt P19793); test: as above
[7] = molecular target: Thyroid hormone receptor beta (Homo sapiens) (UniProt P10828); test: qHTS assay for small molecule agonists of thyroid hormone receptor beta signaling (AID 588545; calls by dose curve)
Summary of the method: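 Agonist activity was read as beta-lactamase CCF4 fluorescence (405 ex, 460/530 em), scaled between DMSO (0%) and 10 nM T3 (100%), then Hill-fitted for EC50 and efficacy. HEK 293 TR-UAS-bla cells in 2% charcoal/dextran FBS medium were exposed 18 h at 37 C.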

[8] = qHTS assay for small molecule antagonists of retinoid X receptor alpha signaling (AID 588546; active = well fitted inhibition curve with a large enough effect in the signal ratio, with a control signal flat, not every such curve was filed as active; the % refers to the signal ratio;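 also: cells stimulated with 9-cis-retinoic acid as agonist; % is scaled to controls: 0 for no effect and ±100 for the full control effect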); conditions: HEK293T RXRa-UAS-bla, beta-lactamase ratio, antagonist mode; measured here: W530 green channel, cytotoxicity proxy
Summary of the method: (§1)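 Beta-lactamase reporter inhibition, read as CCF4 fluorescence ratio (ex 405, em 460/530 nm) after 2 h at RT. HEK293T UAS-bla cells, 2500/well, were stimulated with 9-cis-RA at 500 or 100 nM final alongside test compound for 18 h at 37 C.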

[9] = molecular target: Retinoic acid receptor RXR-alpha (Homo sapiens) (UniProt P19793); test: as above; conditions: HEK293T RXRa-UAS-bla, beta-lactamase ratio, antagonist mode
Summary of the method: as §1

[10] = molecular target: Thyroid hormone receptor beta (Homo sapiens) (UniProt P10828); test: qHTS assay for small molecule antagonists of thyroid hormone receptor beta signaling (AID 588547; active = well fitted inhibition curve with a large enough effect in the signal ratio, with a control signal flat, not every such curve was filed as active; the % refers to the signal ratio;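 also: cells stimulated with 0.4 nM T3 agonist during compound exposure; series mostly up to about 77 µM; % is scaled to controls: 0 for no effect and ±100 for the full control effect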); conditions: TR-UAS-bla HEK293, beta-lactamase ratio, antagonist mode, 18 h
Summary of the method: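 TR-UAS-bla GripTite HEK293 cells in 2% charcoal/dextran FBS medium were preincubated 4 h at 37 C, given compound (0.59 nM to 92 uM) plus 0.4 nM T3 (final) for 18 h, then CCF4 for 2 h at RT; Hill fit gave IC50.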

[11] = qHTS assay for small molecule activators of the p53 signaling pathway (AID 651743; active = well fitted activation curve with a large enough effect in the signal ratio, not every such curve was filed as active; the % refers to the signal ratio; also: series mostly up to about 92 µM; % of control where 0% means no effect); conditions: HCT-116 p53RE-bla, beta-lactamase FRET ratio, 16 h; activation: stronger effect = higher value
Summary of the method: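 Here HCT-116 cells with an integrated p53-responsive beta-lactamase gene were incubated with compounds (16 hours, 37 C) after a 5-hour plating period; beta-lactamase activity was detected as fluorescence intensity via B/G FRET substrate.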

[12] = qHTS assay for small molecule activators of the nuclear factor-kappa B (NF-kB) signaling pathway (AID 651749; active = well fitted activation curve with a large enough effect in the signal ratio; the % refers to the signal ratio; also: series mostly up to about 77 µM; % of control where 0% means no effect); conditions: NF-kB-bla ME-180 cells, beta-lactamase FRET ratio, 16 h; activation: stronger effect = higher value
Summary of the method: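 Beta-lactamase reporter expression, controlled by NF-kB response elements in ME-180 cells, was quantified fluorometrically via FRET disruption; cells at 2,000/well had been incubated with 23 nL test compound for 16 hr.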

[13] = qHTS assay for environmental chemicals that activate the Aryl hydrocarbon Receptor (AhR) signaling pathway (AID 651777); conditions: 1A2-DRE human hepatoma cells, luciferase, 24 h; activation: stronger effect = higher value; also: nearly all actives have a fitted effect of over 15% in size; also: potency is read from the fitted curve at half-maximal effect; as to activation: % of control where 0% means no effect
Summary of the method: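 Induction of CYP1A2 transcription through AhR is detected by luciferase in 1A2-DRE hepatoma cells. Compounds or DMSO act for 24 hr at 37 C before a 30 min One-Glo step at room temperature.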

[14] = molecular target: Peroxisome proliferator-activated receptor alpha (Homo sapiens) (UniProt Q07869); test: qHTS assay for small molecule agonists of the peroxisome proliferator-activated receptor alpha (PPARalpha) signaling pathway (AID 651778); conditions: PathHunter PPARalpha complementation, chemiluminescence, 6 h; max response: stronger effect = higher value; also: % of control where 0% means no effect
Summary of the method: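 Cells plated at 2,000/well and held overnight at 37 C, 5% CO2, then compound added by pin tool for 6 hr; after PathHunter detection reagent and 60 min at room temperature, chemiluminescence from enzyme complementation was read.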

[15] = qHTS assay for small molecule agonists of the antioxidant response element (ARE) signaling pathway measured by Nrf2-dependant transcriptional activity (AID 720636; active = well fitted curve in the direction sought with a large enough effect in the repeat runs; an effect the other way counts as inactive or inconclusive;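 also: HepG2 cells with an ARE-driven luciferase reporter; % of control where 0% means no effect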)
Summary of the method: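 We exposed ARE-luc HepG2 cells, seeded in assay medium with 1% dialyzed FBS and allowed 6 hr to adhere, to test compounds overnight (16 hr, 37 C) before measuring luciferase with ONE-Glo.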

[16] = qHTS assay for small molecule agonists of the antioxidant response element (ARE) signaling pathway measured by Nrf2-dependant transcriptional activity - cell viability counter screen (AID 720653; active = well fitted curve in the direction sought with a large enough effect in the repeat runs; an effect the other way counts as inactive or inconclusive; also: % is scaled to controls: 0 for no effect and ±100 for the full control effect); conditions: ARE-bla HepG2 viability, CellTiter-Glo ATP luminescence, 16 h; max response: stronger effect = lower value
Summary of the method: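 ARE-bla HepG2 cells (2,000/well) rested 5 hrs at 37C/5% CO2, then exposed to compounds in DMSO for 16 hrs. Viability was read in the same wells as intracellular ATP by luminescence, 30 min at room temperature after reagent addition.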

[17] = qHTS assay for cell viability of HEK293 cells (AID 743288); conditions: ATP luminescence (CellTiter-Glo), 18 h; max response: stronger effect = lower value; also: % is scaled to controls: 0 for no effect and ±100 for the full control effect; nearly all actives have a fitted effect of over 50% in size
Summary of the method: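 HEK293, 18 h, 37 C, ATP luminescence. Cells at 2,000/well were allowed at least 5 h to settle before dosing; CellTiter-Glo developed 30 min at RT.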

[18] = molecular target: Nuclear receptor subfamily 1 group I member 2 (Rattus norvegicus) (UniProt Q9R1A7); test: qHTS assay for small molecule activators of the rat pregnane X receptor (rPXR) signaling pathway (AID 651751; call rule not given here; also: 0% is about no effect); conditions: rPXR reporter cells, luciferase (One-Glo), 24 h
[19] = qHTS assay for small molecule activators of the human pregnane X receptor (PXR) signaling pathway (AID 720659; call rule not given here; also: 0% is about no effect)
[20] = qHTS assay for cell viability of the p53RE-bla HCT-116 cell line (AID 743292); also: % is scaled to controls: 0 for no effect and ±100 for the full control effect; nearly all actives have a fitted effect of over 55% in size
Summary of the method: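 In this qHTS counter-screen, metabolically competent p53RE-bla HCT-116 cells were counted via their ATP content. Compounds were applied for 16 h at 37 C and luciferase-coupled luminescence was measured.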

Sequence of Vitamin D3 receptor (Homo sapiens) (P11473 whole entry, looked up): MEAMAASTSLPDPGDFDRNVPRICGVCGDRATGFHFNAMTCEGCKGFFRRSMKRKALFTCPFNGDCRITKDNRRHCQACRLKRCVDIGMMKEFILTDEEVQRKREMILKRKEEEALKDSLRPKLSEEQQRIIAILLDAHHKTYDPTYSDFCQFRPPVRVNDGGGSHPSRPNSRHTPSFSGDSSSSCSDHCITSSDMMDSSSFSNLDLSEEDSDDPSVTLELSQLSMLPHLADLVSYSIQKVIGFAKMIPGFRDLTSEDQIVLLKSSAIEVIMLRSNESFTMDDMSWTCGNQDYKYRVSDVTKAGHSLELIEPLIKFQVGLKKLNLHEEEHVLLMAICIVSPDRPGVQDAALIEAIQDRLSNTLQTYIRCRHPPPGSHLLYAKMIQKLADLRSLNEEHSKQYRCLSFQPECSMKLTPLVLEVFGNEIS
Sequence of Thyroid hormone receptor beta (Homo sapiens) (P10828 whole entry, looked up): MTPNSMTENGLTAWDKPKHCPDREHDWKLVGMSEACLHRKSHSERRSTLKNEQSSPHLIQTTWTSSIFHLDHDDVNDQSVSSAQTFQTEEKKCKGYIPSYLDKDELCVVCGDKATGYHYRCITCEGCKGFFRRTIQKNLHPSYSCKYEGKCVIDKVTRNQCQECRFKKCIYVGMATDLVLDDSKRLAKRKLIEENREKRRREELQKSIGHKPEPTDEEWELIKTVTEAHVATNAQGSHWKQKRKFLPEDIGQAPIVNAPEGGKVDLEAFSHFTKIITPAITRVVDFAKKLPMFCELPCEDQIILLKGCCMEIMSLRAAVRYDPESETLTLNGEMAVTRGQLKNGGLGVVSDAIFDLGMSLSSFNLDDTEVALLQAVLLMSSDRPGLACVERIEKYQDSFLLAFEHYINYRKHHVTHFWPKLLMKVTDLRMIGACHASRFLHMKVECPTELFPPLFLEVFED
Sequence of Estrogen receptor (Homo sapiens) (P03372 whole entry, looked up): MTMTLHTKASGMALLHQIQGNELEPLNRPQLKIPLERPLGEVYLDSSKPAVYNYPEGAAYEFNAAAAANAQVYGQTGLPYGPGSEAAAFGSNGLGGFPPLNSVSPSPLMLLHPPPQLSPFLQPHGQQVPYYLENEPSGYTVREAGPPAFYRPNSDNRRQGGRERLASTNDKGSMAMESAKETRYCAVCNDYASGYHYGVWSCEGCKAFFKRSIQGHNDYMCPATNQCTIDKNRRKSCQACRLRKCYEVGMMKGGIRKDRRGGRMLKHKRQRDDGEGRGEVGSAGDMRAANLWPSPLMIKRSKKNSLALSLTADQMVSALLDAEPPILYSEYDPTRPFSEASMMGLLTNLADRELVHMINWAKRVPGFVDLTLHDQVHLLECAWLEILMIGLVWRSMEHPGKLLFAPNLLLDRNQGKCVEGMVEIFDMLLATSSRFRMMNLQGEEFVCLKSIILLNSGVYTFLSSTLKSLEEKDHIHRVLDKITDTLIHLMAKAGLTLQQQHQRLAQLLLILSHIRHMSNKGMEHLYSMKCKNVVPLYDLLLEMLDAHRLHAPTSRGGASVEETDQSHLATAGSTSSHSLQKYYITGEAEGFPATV
Sequence of Nuclear receptor subfamily 1 group I member 2 (Rattus norvegicus) (Q9R1A7 whole entry, looked up): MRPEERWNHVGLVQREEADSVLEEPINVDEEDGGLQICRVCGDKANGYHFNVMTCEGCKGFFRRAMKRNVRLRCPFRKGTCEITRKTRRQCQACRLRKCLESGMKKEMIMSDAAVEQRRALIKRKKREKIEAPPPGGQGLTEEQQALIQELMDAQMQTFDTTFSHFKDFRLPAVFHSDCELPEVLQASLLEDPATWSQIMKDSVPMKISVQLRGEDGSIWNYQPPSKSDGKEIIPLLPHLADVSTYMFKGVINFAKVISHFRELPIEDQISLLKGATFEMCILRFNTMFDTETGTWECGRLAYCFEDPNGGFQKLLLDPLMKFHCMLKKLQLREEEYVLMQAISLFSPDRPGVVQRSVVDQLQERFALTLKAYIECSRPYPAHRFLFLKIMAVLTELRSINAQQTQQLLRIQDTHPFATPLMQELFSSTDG
Sequence of Peroxisome proliferator-activated receptor alpha (Homo sapiens) (Q07869 whole entry, looked up): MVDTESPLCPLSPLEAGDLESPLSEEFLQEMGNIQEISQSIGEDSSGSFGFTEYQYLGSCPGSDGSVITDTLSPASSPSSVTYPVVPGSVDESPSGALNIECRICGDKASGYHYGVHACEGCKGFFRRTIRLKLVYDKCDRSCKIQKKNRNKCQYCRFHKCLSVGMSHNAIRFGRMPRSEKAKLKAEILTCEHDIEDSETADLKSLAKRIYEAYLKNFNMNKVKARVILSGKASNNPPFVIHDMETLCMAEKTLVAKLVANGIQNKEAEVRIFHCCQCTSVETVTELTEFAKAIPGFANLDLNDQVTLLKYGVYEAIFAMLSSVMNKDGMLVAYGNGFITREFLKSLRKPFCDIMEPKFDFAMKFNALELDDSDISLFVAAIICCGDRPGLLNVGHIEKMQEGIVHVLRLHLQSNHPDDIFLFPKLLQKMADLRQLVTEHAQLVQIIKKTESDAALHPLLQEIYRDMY
Sequence of Retinoic acid receptor RXR-alpha (Homo sapiens) (P19793 whole entry, looked up): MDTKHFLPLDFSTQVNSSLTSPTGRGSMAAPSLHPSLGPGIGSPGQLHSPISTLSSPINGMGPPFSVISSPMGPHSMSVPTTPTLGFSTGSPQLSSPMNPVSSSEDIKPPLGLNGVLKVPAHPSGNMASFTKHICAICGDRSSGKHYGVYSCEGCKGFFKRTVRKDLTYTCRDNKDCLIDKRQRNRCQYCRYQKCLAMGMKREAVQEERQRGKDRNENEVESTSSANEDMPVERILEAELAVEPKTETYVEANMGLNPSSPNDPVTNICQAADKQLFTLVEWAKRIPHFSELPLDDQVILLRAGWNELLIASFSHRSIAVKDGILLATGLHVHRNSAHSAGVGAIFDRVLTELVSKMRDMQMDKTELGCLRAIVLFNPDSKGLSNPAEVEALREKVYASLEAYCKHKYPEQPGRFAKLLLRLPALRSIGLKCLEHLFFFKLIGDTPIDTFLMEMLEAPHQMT
Sequence of Peroxisome proliferator-activated receptor gamma (Homo sapiens) (P37231 whole entry, looked up): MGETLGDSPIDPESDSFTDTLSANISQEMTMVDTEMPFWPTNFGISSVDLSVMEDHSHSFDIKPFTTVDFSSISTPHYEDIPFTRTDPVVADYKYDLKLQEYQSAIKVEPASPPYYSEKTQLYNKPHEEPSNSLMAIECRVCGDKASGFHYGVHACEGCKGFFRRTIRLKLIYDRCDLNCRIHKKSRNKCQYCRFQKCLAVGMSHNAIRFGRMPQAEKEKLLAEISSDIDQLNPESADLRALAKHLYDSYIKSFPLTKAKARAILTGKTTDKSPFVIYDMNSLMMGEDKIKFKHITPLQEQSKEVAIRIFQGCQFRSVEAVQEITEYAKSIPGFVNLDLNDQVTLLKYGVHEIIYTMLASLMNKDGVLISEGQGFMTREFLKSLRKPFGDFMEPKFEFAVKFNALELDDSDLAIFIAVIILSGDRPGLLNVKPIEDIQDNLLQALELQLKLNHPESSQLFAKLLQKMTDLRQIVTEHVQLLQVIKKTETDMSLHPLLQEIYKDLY

CC(C)Cc1c(C(=O)O)c(C(F)F)nc(C(F)(F)F)c1C1=NCCS1
-17.4%: max response [5]
-0.767%: max response [8]
inactive: Potency [1] | outcome [2] | Potency [3] | outcome [4] | Potency [6] | Potency [7] | max response [9] 6.24% | activity change % (negative = inhibition) [10] -21.3% | activation [11] -1.35% | activation [12] 1.24% | activation [13] -4.01% | max response [14] -0.845% | Potency [15] | max response [16] 3.82% | max response [17] -5.4% | max response [18] -2.45%

CCOC(=O)COc1cc(-n2ncc(C(F)(F)F)c(C)c2=O)c(F)cc1Cl
9.89%: max response [5]
inactive: Potency [1] | outcome [2] | Potency [3] | outcome [4] | Potency [6] | Potency [7] | activity change % (negative = inhibition) [10] -20.3% | activation [11] 2.36% | activation [13] -2.83% | max response [14] -2.22% | max response [17] 2.7% | max response [18] -8.22% | outcome [19]

C=C(C)C(=O)OCCCCCCCCCCCCCCCC
-3.04%: max response [8]
-13%: max response [5]
inactive: Potency [1] | outcome [2] | Potency [3] | outcome [4] | Potency [6] | Potency [7] | max response [9] -1.04% | activity change % (negative = inhibition) [10] -5.63% | activation [11] -3.74% | activation [12] -3.24% | activation [13] 0.0765% | max response [14] -2.7% | Potency [15] | max response [16] 0.407% | max response [17] -1.34% | Potency [20] | max response [18] 2.75% | outcome [19]

C=CC(=O)OCC[N+](C)(C)C
1.33%: max response [5]
inactive: Potency [1] | outcome [2] | Potency [3] | outcome [4] | Potency [6] | Potency [7] | max response [9] 1.59% | activity change % (negative = inhibition) [10] -9.01% | activation [11] 2.09% | activation [13] 0.372% | max response [14] -0.129% | Potency [15] | max response [16] 1.86% | max response [17] -5.74% | Potency [20] | max response [18] -0.896%
1.52%: max response [8]

OCCC(F)(F)C(F)(F)C(F)(F)C(F)(F)C(F)(F)C(F)(F)C(F)(F)C(F)(F)F
-18.9%: max response [8]
inactive: Potency [1] | outcome [4] | Potency [6] | Potency [7] | max response [9] -9.11% | activation [11] 2.93% | activation [12] 1.52% | activation [13] 0.162% | max response [14] 0.874% | Potency [15] | max response [16] -8.07% | max response [17] -9.6% | Potency [20] | max response [18] -1.29%
-23.4%: max response [5]

C[N+](C)(C)CC(O)CCl (stereo not given)
-3.49%: max response [5]
inactive: Potency [1] | outcome [2] | Potency [3] | outcome [4] | Potency [6] | Potency [7] | max response [9] 4% | activity change % (negative = inhibition) [10] -6.17% | activation [11] 0.454% | activation [12] -1.69% | activation [13] 0.882% | max response [14] -0.685% | Potency [15] | max response [16] 0.797% | max response [17] -11.6% | Potency [20] | max response [18] 0.555% | outcome [19]
-3.33%: max response [8]

CCOC(=O)c1ccccc1C
inactive: Potency [1] | outcome [2] | Potency [3] | Potency [6] | Potency [7] | max response [9] 1.73% | activity change % (negative = inhibition) [10] -2.99% | activation [11] 2.88% | activation [12] 0.727% | activation [13] -0.718% | max response [14] -0.0686% | Potency [15] | max response [16] 0.0878% | max response [17] 0.0695% | Potency [20] | max response [18] 1% | outcome [19]
-8.14%: max response [5]
-9.25%: max response [8]

CC(=O)Nc1ccc(N=Nc2cc(C)ccc2O)cc1
3.3%: max response [5]
active: Potency [13] 4.47 µM
inactive: outcome [4] | Potency [6] | Potency [7] | max response [9] -20.6% | activation [11] -6.18% | activation [12] -1.84% | max response [14] -3.57% | max response [16] 1.65% | max response [17] -16.4% | max response [18] 1.28%
-4.33%: max response [8]

O=S(=O)(O)c1cc(S(=O)(=O)O)c2c(N=Nc3ccccc3)c(O)ccc2c1
inactive: Potency [1] | Potency [6] | Potency [7] | activity change % (negative = inhibition) [10] -8.36% | activation [11] -0.0659% | activation [12] 1.12% | activation [13] 0.18% | max response [14] -5.78% | Potency [15] | max response [16] -9.68% | max response [17] -12.7% | max response [18] 3.04%
-6.55%: max response [5]

CC(C)=CCC[C@@H](C)[C@H]1CC[C@@]2(C)C3=C(CC[C@]12C)[C@@]1(C)CC[C@H](O)C(C)(C)[C@@H]1CC3
inactive: outcome [2] | outcome [4] | Potency [6] | Potency [7] | max response [9] 8.2% | activity change % (negative = inhibition) [10] -4.34% | activation [11] 2.67% | activation [12] 1.26% | activation [13] 1.89% | Potency [15] | max response [16] 3.07% | max response [17] -4.2% | max response [18] 0.187% | outcome [19]
-27.3%: max response [5]
0.0546%: max response [8]

CCCN(CCC)c1c([N+](=O)[O-])cc(C(F)(F)F)c(N)c1[N+](=O)[O-]
inactive: outcome [4] | Potency [7] | max response [9] -37.1% | activation [13] 2.99% | Potency [15] | max response [16] -7.36% | max response [17] -20.5%
-8.88%: max response [8]

Nc1ccc(N)c2c1C(=O)c1c(N)ccc(N)c1C2=O
inactive: outcome [2] | Potency [3] | outcome [4] | Potency [6] | Potency [7] | activity change % (negative = inhibition) [10] 20.4% | activation [12] 7.06% | activation [13] 12.2% | max response [14] 7.09% | max response [16] -2.4% | max response [17] -28.2% | Potency [20] | max response [18] -7.59% | outcome [19]
-9.83%: max response [5]
